Compounds with a hit are over-represented: about 4.3% of the library has one in this group of screens.
HSF1 inh: HSF1 inhibition; AID 2098; 300,000 tested, 0.77% active; NIH3T3-HGL HSE-luciferase, MG132-induced, luminescence 8 h; stronger effect = lower value; activity change, negative = inhibition, % at 7.5 µM (by protocol);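 active = more than half of replicate wells show activity change below -50%, luminescence cut by over half; inconclusive = some wells, but at most half, below -50%; inactive = no replicate well below -50%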;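 also: luciferase reports HSF-1 transcriptional activity via heat shock element; 0% = median of DMSO wells and -100% = zero luminescence signal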
MITF act: activators of MITF-driven TRPM1 promoter activity in SK-MEL-5 cells | 300,000 tested, 0.75% active | AID 588334 | SK-MEL-5 TRPM1-promoter luciferase, 24 h; % of positive control, neutral wells = 0 | activation, % at 12.5 µM;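 active = mean activation of at least 80% with every replicate also reaching 80%; inconclusive = mean reaches 80% but some replicate falls short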;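 also: 0% = neutral control wells and 100% = parthenolide positive control wells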
SMARCA2 activ: SMARCA2 function activation, primary screen; MG213 cells, MMTV-luciferase reporter, dexamethasone, overnight; activation, % at 9.1 µM; 370,000 tested, 1% active; AID 652017; in the data active = activation above about 7.8%;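 also: 0% = vehicle wells and 100% = reference activator wells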
esBAF inh: SWI/SNF esBAF complex inhibition | reporter increase, % at 12.5 µM | mouse ES cells, Bmi1-luciferase knock-in reporter, 24 h; 100% = twice the neutral-well signal | 350,000 tested, 2% active; in the data active = activation above about 40%; inconclusive = no clear call, values can overlap the other calls;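 also: 0% = median of the plate's neutral control wells and 100% = double that signal; a rise in the Bmi1 reporter signal indicates esBAF inhibition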
Wnt bcat act: Wnt/beta-catenin pathway activation; Wnt/beta-catenin reporter cell assay, activator, plate reader; activation, % at 9.35 µM; 300,000 tested, 1.2% active; in the data active = activation above about 30%, passing the limit was not always enough; inconclusive = no clear call, values can overlap the other calls;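 also: 0% = neutral control wells and 100% = positive control wells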
HSF-1 act: increases HSF-1 driven luciferase reporter signal | 300,000 tested, 1.7% active | NIH3T3-HGL HSF-1 luciferase reporter, MG132, 8 h; 100% = twice DMSO control signal | activation, % at 9 µM;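 active = mean replicate activation of at least 50% with a set share of replicates each reaching 50%; inconclusive = only one of those two conditions met; inactive = mean below 50% and too few replicates reaching it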;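 also: 0% = median of the neutral control wells and 100% = twice that signal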
SMARCA2 act conf: confirmation of SMARCA2 (BRM) function activators; shares compounds with SMARCA2 activ; MG213 cells, MMTV-luciferase with dexamethasone, luminescence, overnight; MG213 cells expressing E1A, Rb sequestered; DMSO wells 0%, reference activator 100%; activation, % at 9.1 µM; 3,500 tested, 30% active; AID 652260;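 active = activation above its plate's cutoff, the mean activation of tested wells plus 3 SD, cut at about 7.9% in these data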
VP16 Luc act: GAL4-VP16 reporter activation counter-screen; 3,500 tested, 41% active; activation, % at 9.1 µM; shares compounds with SMARCA2 activ; HEK293 GAL4-VP16 pG5luc reporter, luciferase luminescence; scaled: DMSO wells 0%, SAHA wells 100%; AID 686939;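 active = activation above the solvent-only control well mean plus 3 SD, averaged across control plates, cut at about 5.2% in these data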
* hit, by the source's call; ? = inconclusive; · = no result given.

SMILES	HSF1 inh	MITF act	SMARCA2 activ	esBAF inh	Wnt bcat act	HSF-1 act	SMARCA2 act conf	VP16 Luc act
O=C(Cc1ccccn1)NCC[C@@H]1CC[C@H](NC(=O)c2ccccc2F)[C@@H](CO)O1	·	·	·	-4.3	·	·	·	·
O=C(CSc1nnc(-c2cccnc2)o1)Nc1nccs1	11.1	44.6	9.1*	28.2	0.8	28.2	4.6	2.2
Cc1ccc(/C=C/C(=O)OCC(=O)NCCN2C(=O)CSC2=O)cc1	-1.7	4.8	-0.7	·	-8.8	-8.1	·	·
COc1ccc(NC(=O)N(C)C[C@H]2Oc3c(NS(=O)(=O)c4ccccc4)cccc3C(=O)N([C@@H](C)CO)C[C@H]2C)cc1	·	·	·	2.5	·	·	·	·
CO[C@H]1CN(C)C(=O)c2cccc(C#N)c2OCC[C@@H]2CC[C@@H](OC)[C@H](CN(C)C(=O)[C@@H]1C)O2	·	·	·	3.1	·	·	·	·
CCOC(=O)C1CCN(Cc2nc3ccc([N+](=O)[O-])cc3c(=O)n2-c2ccc(OC)cc2OC)CC1	4.4	-0.6	9.1*	47.6*	12.8	0.1	0.0	1.9
O=Cc1ccc(-n2cncn2)cc1	-7.3	8.7	-0.7	·	-7.5	1.1	·	·
Cc1ccc(S(=O)(=O)N[C@@H]2CC[C@@H](CCNC(=O)CN3CCOCC3)O[C@H]2CO)cc1	·	·	·	0.6	·	·	·	·
COc1ccc(-c2nc(SCC(=O)Nc3cc(C)on3)n[nH]2)cc1	-6.6	9.8	·	-5.1	·	-5.6	·	·
O=C(O)c1cccc(Nc2ccnc(Nc3cccc(C(=O)O)c3)n2)c1	-54.5*	-27.2	8.0*	-74.0	-1.3	-60.3	7.7	2.0
CS(=O)(=O)c1ccc(C(=O)OCC(=O)NCc2cccs2)cc1[N+](=O)[O-]	·	-84.2	11.9*	11.6	-24.1	·	-14.2	2.4
CCC(=O)NC1=C(Nc2ccc(N)cc2)C(=O)c2ccccc2C1=O	23.9	13.4	9.0*	-6.3	33.6*	29.2	7.5	11.0*
CCOC(=O)c1ccc(COc2ccc(C(C)C)cc2)o1	25.0	66.3	10.2*	·	?	54.1*	13.5*	14.4*
Cc1cc(N/N=C/c2cccc(Br)c2)nc2ccccc12	12.1	47.9	12.0*	·	15.8	24.3	4.4	7.8*
c1ccc(COc2ccc(OCCCN3CCCC3)cc2)cc1	-39.5	6.6	8.7*	·	6.3	-43.3	7.4	9.8*
O=C1NC[C@H](CCCCN2C[C@H](Cc3ccc(O)cc3)N(CCc3ccc(O)cc3)C(=O)C2=O)N(CC2CCCCC2)C1=O	·	·	8.5*	·	-1.8	·	0.4	2.5
O=c1c2sc(-c3ccccc3)cc2nc2n1CCC2	0.0	-13.5	9.9*	·	7.9	5.9	2.4	3.7
Cc1ccc(S(=O)(=O)N[C@@H]2C=C[C@H](CC(=O)NCc3ccncn3)O[C@@H]2CO)cc1	·	·	·	-5.3	·	·	·	·
Nc1nc(COc2ccc(Cl)cc2)cs1	16.0	68.7	10.2*	27.6	?	26.6	4.5	4.2
c1ccc2c(c1)COc1c3cc4c(cc3nn1-2)OCO4	·	·	9.5*	25.0	0.0	·	15.2*	10.6*
CC=Cc1ccc2n(c1=O)C[C@H]1[C@H](CO)[C@@H](C(=O)N3CCCCC3)[C@@H]2N1Cc1ccccn1 (mixture of isomers)	·	·	·	3.2	·	·	·	·
C[C@@H]1CN([C@H](C)CO)C(=O)c2cc(NC(=O)Cc3ccccc3)ccc2O[C@@H](C)CCCCO[C@@H]1CN(C)C(=O)Nc1cccc2ccccc12	·	·	·	28.3	·	·	·	·
C=COCCNC(=O)Nc1ccc(Cl)c(Cl)c1	7.9	-19.9	8.2*	-1.4	3.5	35.4	0.8	2.1
N#CCCN1CCN(C2=NC(=O)/C(=C\c3cccs3)S2)CC1	-3.4	24.4	8.8*	·	12.5	-2.4	1.8	-0.9
Cc1c(C)n(CCc2ccccc2)c2ncnc(NCCO)c12	42.6	137.7*	10.3*	75.7*	13.7	?	8.4*	10.2*
SMILES	HSF1 inh	MITF act	SMARCA2 activ	esBAF inh	Wnt bcat act	HSF-1 act	SMARCA2 act conf	VP16 Luc act
O=C(CSc1nnc(-c2ccccn2)o1)Nc1ccccc1Cl	16.6	16.6	8.0*	8.2	14.0	51.4*	13.3*	11.7*
CCCc1cc(C(=O)OC)c2ccccc2n1	-1.0	-3.7	8.3*	·	·	-9.1	-2.3	1.1
C[C@H](CO)N1C[C@H](C)[C@H](CN(C)C(=O)Nc2ccc(F)cc2)Oc2c(NC(=O)Nc3cccc4ccccc34)cccc2C1=O	·	·	·	10.7	·	·	·	·
CC(C)N1C(=O)S/C(=C\c2ccc(-c3ccc(Cl)c(C(=O)O)c3)o2)C1=O	16.4	·	14.6*	47.5*	29.6	31.6	12.4*	12.7*
C/C(=N\NC(=O)c1ccc(Cl)cc1)c1cccc(NC(=O)c2cccnc2)c1	-6.0	48.6	-1.7	23.7	4.4	-2.3	·	·
Cc1ccc(-c2ccnc(=S)[nH]2)cc1	-7.4	9.7	11.1*	-4.4	1.0	-16.5	1.1	1.5
CCOC(=O)c1ccc(-n2c(CN3CCC(O)CC3)nc3ccc([N+](=O)[O-])cc3c2=O)cc1	3.8	-4.4	19.2*	4.1	3.3	2.4	9.5*	0.1
COc1cc(-c2ccc(=O)[nH]n2)ccc1OC(F)F	-6.0	-39.3	8.1*	-2.3	-19.4	-12.4	15.3*	3.0
CN(C)c1cnn(-c2ccccc2)c(=O)c1Cl	0.0	33.4	8.5*	·	-1.7	1.4	6.1	2.0
Cc1ccnc(NC(=S)NC(=O)/C=C/c2ccco2)c1	29.1	46.2	8.0*	·	·	47.6	11.3*	8.9*
CC(c1ccccc1)N1CCn2c(nc3cc(NC(=O)c4cccs4)ccc32)C1 (stereo unspecified)	14.1	46.4	9.9*	15.1	·	14.6	6.7	2.6
COc1ccc(-c2nnc(-c3ccc(N(C)C)cc3)o2)cc1	20.6	65.1	16.4*	36.9	·	28.9	12.1*	1.1
COc1ccc(CNC(=O)c2ccc(C(C)C)cc2)cc1	13.3	103.7*	11.5*	·	13.6	31.5	7.0	16.6*
CCOc1ccc(NC(=O)C/C(C)=N/NC(=O)c2cnccn2)cc1	0.5	-9.2	8.9*	5.7	-1.6	-14.5	3.0	3.2
S=C(NCCNC(=S)Nc1ccccc1Cl)Nc1ccccc1Cl	4.9	-9.7	-2.1	-0.4	2.6	-7.9	·	·
COC1=Nc2ccccc2N2CCN=C12	·	·	-2.8	·	·	·	·	·
CC(C)NC(=O)N(C)C[C@H]1Oc2ccc(NS(C)(=O)=O)cc2CC(=O)N([C@H](C)CO)C[C@@H]1C	·	·	·	1.2	·	·	·	·
C[C@H](CO)N1C[C@H](C)[C@H](CN(C)S(=O)(=O)c2ccc(F)cc2)Oc2ccc(NC(=O)Nc3ccccc3)cc2C1=O	·	·	·	-3.2	·	·	·	·

Screening data deposited in PubChem BioAssay by several laboratories.
